In PubChem BioAssay AID588790 (National Center for Advancing Translational Sciences (NCATS), 2011):
Screen size: about 1,200 compounds; about 85 (7%) were called active. Many of the other results were omitted from the sample, so actives are more common in it than they were. Unmarked numbers belong to inactive results. The call rests on the fitted dose curve.

biological target: Beta-2 adrenergic receptor (Homo sapiens) (UniProt P07550); experiment: qHTS assay of beta-arrestin-biased ligands of beta2-adrenergic receptor: Hit Validation with GloSensor; details: W9-Glo22F cells, GloSensor cAMP luminescence, beta2AR agonism; activation: at 46.1 µM (top of the series); on activation: 0% is about no effect
Sequence (P07550 whole entry, looked up): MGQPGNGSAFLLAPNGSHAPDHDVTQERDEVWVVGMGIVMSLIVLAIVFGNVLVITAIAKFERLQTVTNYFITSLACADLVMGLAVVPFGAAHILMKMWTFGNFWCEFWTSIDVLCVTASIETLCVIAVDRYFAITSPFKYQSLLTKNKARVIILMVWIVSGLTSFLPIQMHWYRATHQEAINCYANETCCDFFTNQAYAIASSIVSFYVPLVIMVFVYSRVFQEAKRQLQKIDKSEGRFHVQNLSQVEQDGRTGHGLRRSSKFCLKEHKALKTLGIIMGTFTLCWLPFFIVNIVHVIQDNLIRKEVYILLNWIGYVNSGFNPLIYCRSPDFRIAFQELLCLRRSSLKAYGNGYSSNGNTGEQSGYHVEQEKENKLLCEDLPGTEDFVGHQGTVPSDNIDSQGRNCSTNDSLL
In short: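 W9-Glo22F cells plated and incubated overnight at 37 deg C, 5% CO2, then compounds pinned in. GloSensor reagent added, 10 min at room temperature, luminescence read.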
Potency means the concentration at half of the fitted maximal effect.

Compound	activation	Potency
CNc1cc(C)nc(-n2nc(C)cc2C)n1	-2.33%	–
S=c1nc(-c2ccccc2)[nH]c2ccccc12	–	32.6 µM (active)
Cc1cc(C)n(-c2nc(NC(C)C)nc(NC(C)C)n2)n1	1.16%	–
COc1cccc(/C=N/Nc2nc(-c3cccnc3)nc3ccccc23)c1	-1.16%	–
Cn1c(/C=C/c2ccc([N+](=O)[O-])o2)nc2ccccc2c1=O	2.48%	–
Cc1cc(C)n(-c2nc(NC(C)(C)C)nc(NC(C)(C)C)n2)n1	-1.01%	–
OCc1ccnc2c(O)cccc12	–	25.9 µM (active)
Cc1ccc2c(c1)[C@H]1[C@H](CO2)[C@H](c2ccccc2)[C@]2(C)C(=O)Nc3ccccc3C(=O)N12	0.459%	–
Cc1cc(N2Cc3ccccc3C2)ccc1C=O	0.459%	–
Clc1ccccc1C1Nc2cccc3cccc(c23)N1	0%	–
CCNC(=S)N/N=C/c1sccc1C	0%	–
Cc1cc(C)nc(-n2nc(C)cc2NC(=O)CN2CCC(C)CC2)n1	–	29.1 µM (active)
O=C(CC(c1ccco1)S(=O)(=O)c1ccccc1)c1ccccc1 (stereo not drawn)	-2.17%	–
O=C(/C=C/c1ccc(N2CCCCC2)c([N+](=O)[O-])c1)c1ccc(S(=O)(=O)N2CCCC2)cc1	0%	–
Cc1ccc(Nc2nc(CSc3nnc(-c4ccccc4C)n3C)cs2)cc1	0.306%	–
NC(=S)N/N=C/c1ccc(-c2cccc([N+](=O)[O-])c2)o1	–	20.6 µM (active)
CCC(C)NC(=O)C1CCN(S(=O)(=O)N2CCC3(CC2)OCCO3)CC1 (stereo not drawn)	-1.16%	–
O=C(Oc1ccc(Cl)c2cccnc12)c1ccco1	-1.16%	–
COc1cc([N+](=O)[O-])c2nccnc2c1	–	16.4 µM (active)
Oc1ccc(NCc2cccs2)cc1	1.16%	–
CC(C)NC(=S)N/N=C/c1cccs1	-1.16%	–
CCCCCC(=O)Nc1cccc(C2=NOC3(C2)C[C@@H](C(N)=O)N(C(=O)CC(c2ccccc2)c2ccccc2)C3)c1 (stereo partly drawn)	0%	–
Cc1cccc(N=C2NC(=O)/C(=C/c3cccs3)S2)c1	–	1.03 µM (active)
CCCC1(C(=O)OCC)NC(c2ccc(OC)cc2OC)C2C(=O)N(c3ccc4c(c3)OCCO4)C(=O)C21 (stereo not drawn)	0.306%	–
O=C(O)CC1S/C(=N/N=C2CCCCC2)N(c2ccccc2)C1=O (stereo not drawn)	-1.16%	–
CN(c1ccccc1)S(=O)(=O)c1ccc(C(=O)Nc2nccs2)cc1	0.459%	–
C/C(=N/NC(=O)c1ccoc1C)c1ccc(NC(=O)C2CCCC2)cc1	-1.16%	–
C=CC[n+]1c(-c2ccc(OC)c(OC)c2)csc1NNC(=O)Nc1ccccc1	–	10.3 µM (active)
